Results filed as inconclusive are left out. Active and inactive are the calls of the source. Unless noted, calls come from the whole dose curve; as a rule, active = well fitted curve in the direction sought with a large enough effect in the repeat runs; inconclusive = weak or mixed curves; inactive = no such curve, though single readings can be large; an effect the other way counts as inactive or inconclusive.
Key:
[1] = qHTS assay to identify small molecule antagonists of the thyroid receptor (TR) signaling pathway - cell viability counter screen (AID 743064); note: nearly all actives have a fitted effect of over 50% in size
How it was run: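 Plate GH3.TRE-Luc cells; incubate 4 h at 37 °C; add compound, then T3 to 1 nM final; incubate 23.5 h; add CellTiter-Fluor; incubate 30 min at 37 °C, 5% CO2; read fluorescence.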

[2] = qHTS assay to identify small molecule antagonists of the thyroid receptor (TR) signaling pathway (AID 743065); note: series mostly up to about 70 µM; nearly all actives have a fitted effect of over 55% in size
How it was run: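 GH3.TRE-Luc rat pituitary cells carrying two TR response elements driving luciferase were plated for 4 h, given compound plus 1 nM T3 (final), and incubated 23.5 h at 37 C. ONE-Glo luminescence measured reporter inhibition; CellTiter-Fluor fluorescence tracked cytotoxicity.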

[3] = tested on: thyroid hormone receptor (rat, GH3 cells); assay: qHTS assay to identify small molecule agonists of the thyroid receptor (TR) signaling pathway (AID 743066; calls by dose curve)
[4] = target: Estrogen receptor (Homo sapiens) (UniProt P03372); assay: qHTS assay to identify small molecule antagonists of the estrogen receptor alpha (ER-alpha) signaling pathway (AID 743069; active = well fitted curve in the direction sought with a large enough effect in the signal ratio in the repeat runs, not every such curve was filed as active; the % refers to the signal ratio)
How it was run: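 A 17beta-estradiol challenge was applied right after compound transfer to ER-alpha-UAS-bla HEK293 cells previously kept in charcoal-stripped serum. Plates stood 18 hr at 37C and 5% CO2; fluorescence was read following 2 hr FRET substrate loading at room temperature.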

[5] = qHTS assay to identify small molecule antagonists of the estrogen receptor alpha (ER-alpha) signaling pathway - cell viability counter screen (AID 743074; calls by dose curve;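 note: HEK293 cells carrying ER-alpha-UAS-bla reporter stimulated with 17beta-estradiol; nearly all actives have a fitted effect of over 45% in size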)
[6] = target: Estrogen receptor (Homo sapiens) (UniProt P03372); assay: qHTS assay to identify small molecule agonists of the estrogen receptor alpha (ER-alpha) signaling pathway (AID 743075; calls by dose curve;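 note: HEK293 GripTite cells with ER-alpha and UAS-driven beta-lactamase reporter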)
[7] = qHTS assay to identify small molecule antagonists of the estrogen receptor alpha (ER-alpha) signaling pathway using the BG1 cell line - cell viability counter screen (AID 743081);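 note: compound given together with 17beta-estradiol as the ER stimulus; series mostly up to about 70 µM; nearly all actives have a fitted effect of over 45% in size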
Aromatase (Homo sapiens) = Aromatase (Homo sapiens) (UniProt P11511); assay: qHTS assay to identify aromatase inhibitors (AID 743083); note: series mostly up to about 70 µM; nearly all actives have a fitted effect of over 55% in size
[8] = qHTS assay to identify aromatase inhibitors - cell viability counter screen (AID 743084);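 note: cells stimulated with testosterone during compound exposure; nearly all actives have a fitted effect of over 55% in size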
[9] = qHTS assay to identify small molecule that activate the aryl hydrocarbon receptor (AhR) signaling pathway - cell viability counter screen (AID 743086);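 note: HepG2 liver cells carrying the AhR DRE luciferase reporter; series mostly up to about 70 µM; nearly all actives have a fitted effect of over 45% in size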
How it was run: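 HepG2-AhR-luc (HG2L7.5c1) cells, 4000/well, were preincubated 5 h at 37C, exposed to compound in qHTS format for 24 hr at 37C, then given CellTiter-Fluor for 30 min; viability was read as fluorescence in the reporter wells.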

[10] = target: Peroxisome proliferator-activated receptor gamma (Homo sapiens) (UniProt P37231); assay: qHTS assay to identify small molecule agonists of the peroxisome proliferator-activated receptor gamma (PPARg) signaling pathway (AID 743094; active = well fitted activation curve with a large enough effect in the signal ratio in the repeat runs, not every such curve was filed as active; the % refers to the signal ratio)
How it was run: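 Fluorescence-based beta-lactamase readout in HEK293H PPARg UAS-bla cells after 17 h compound exposure (37C) and 1 h B/G FRET substrate incubation at room temperature.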

[11] = target: Peroxisome proliferator-activated receptor gamma (Homo sapiens) (UniProt P37231); assay: qHTS assay to identify small molecule antagonists of the peroxisome proliferator-activated receptor gamma (PPARg) signaling pathway (AID 743191; calls by dose curve; note: series mostly up to about 63 µM; nearly all actives have a fitted effect of over 30% in size)
How it was run: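 GeneBLAzer PPARg UAS-bla HEK293H cells carrying a UAS-driven beta-lactamase reporter were plated at 3000 cells/well, preincubated 5 h at 37C, then given compound for 17 h at 37C; LiveBLAzer B/G FRET substrate was read after 1 h at room temperature.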

[12] = qHTS assay to identify small molecule antagonists of the peroxisome proliferator-activated receptor gamma (PPARg) signaling pathway - cell viability counter screen (AID 743194); note: nearly all actives have a fitted effect of over 55% in size
How it was run: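 PPARg-UAS-bla HEK293H cells were plated, rested 5 h at 37 C, then treated with compounds plus rosiglitazone (50 nM final) for 17 h at 37 C; viability was then read by CellTiter-Glo luminescence after 30 min at room temperature.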

[13] = qHTS assay for small molecule agonists of the antioxidant response element (ARE) signaling pathway - cell viability counter screen (AID 743203; calls by dose curve; note: nearly all actives have a fitted effect of over 55% in size)
How it was run: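 Parallel cytotoxicity read-out for the ARE-bla screen: HepG2 reporter cells, 16 hrs with compounds, then CellTiter-Glo luminescence.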

[14] = qHTS assay for small molecule activators of the heat shock response signaling pathway - cell viability counter screen (AID 743209); note: nearly all actives have a fitted effect of over 50% in size
How it was run: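 To flag cytotoxic compounds, HSE-bla HeLa cells plated at 1500 cells/well were dosed for 5 h at 37 C, followed by the reporter FRET read and then CellTiter-Glo, with luminescence recorded 30 min after reagent addition.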

[15] = target: Aryl hydrocarbon receptor (Homo sapiens) (UniProt P35869); assay: qHTS assay to identify small molecule that activate the aryl hydrocarbon receptor (AhR) signaling pathway (AID 743085);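 note: HG2L7.5c1 human HepG2 liver cells with stably integrated DRE-driven firefly reporter; series mostly up to about 70 µM; nearly all actives have a fitted effect of over 15% in size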
How it was run: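 Steps: seed HepG2-AhR-luc cells; allow 5 h at 37C; pin-transfer test compound or vehicle; incubate 24 h at 37C; add viability dye (30 min, 37C) and read fluorescence; add luciferase substrate (30 min, RT) and read luminescence.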

[16] = qHTS assay for small molecule agonists of the antioxidant response element (ARE) signaling pathway (AID 743202; active = well fitted activation curve with a large enough effect in the signal ratio in the repeat runs, not every such curve was filed as active; the % refers to the signal ratio)
How it was run: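 Following a 16 h, 37 C exposure of reporter HepG2 cells (ARE-driven beta-lactamase, 2,000 cells/well) to compounds, FRET substrate was applied for 2 h at room temperature and fluorescence intensity recorded.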

[17] = qHTS assay for small molecule activators of the heat shock response signaling pathway (AID 743210; active = well fitted activation curve with a large enough effect in the signal ratio in the repeat runs, with a control signal flat, not every such curve was filed as active; the % refers to the signal ratio; note: series mostly up to about 63 µM)
How it was run: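 Heat shock element–beta-lactamase HeLa reporter cells; qHTS with compounds for 5 h at 37 C; detection by FRET substrate fluorescence after 2.5 h at RT.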

Measured: Potency

Sequence of Peroxisome proliferator-activated receptor gamma (Homo sapiens) (P37231 whole entry, looked up): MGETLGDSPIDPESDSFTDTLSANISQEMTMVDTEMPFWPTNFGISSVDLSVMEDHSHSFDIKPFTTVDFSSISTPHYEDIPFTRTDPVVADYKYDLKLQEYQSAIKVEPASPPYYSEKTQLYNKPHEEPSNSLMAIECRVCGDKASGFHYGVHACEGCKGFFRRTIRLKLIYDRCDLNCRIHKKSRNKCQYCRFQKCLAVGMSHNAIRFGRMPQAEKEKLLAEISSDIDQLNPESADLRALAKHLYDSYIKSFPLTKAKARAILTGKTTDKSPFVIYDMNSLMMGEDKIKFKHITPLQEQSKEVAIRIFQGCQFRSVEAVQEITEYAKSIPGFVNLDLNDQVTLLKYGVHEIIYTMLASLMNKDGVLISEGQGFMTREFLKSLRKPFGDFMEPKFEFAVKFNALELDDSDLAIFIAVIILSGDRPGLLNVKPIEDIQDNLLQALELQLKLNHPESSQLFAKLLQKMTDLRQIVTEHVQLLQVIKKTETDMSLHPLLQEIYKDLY
Sequence of Aromatase (Homo sapiens) (P11511 whole entry, looked up): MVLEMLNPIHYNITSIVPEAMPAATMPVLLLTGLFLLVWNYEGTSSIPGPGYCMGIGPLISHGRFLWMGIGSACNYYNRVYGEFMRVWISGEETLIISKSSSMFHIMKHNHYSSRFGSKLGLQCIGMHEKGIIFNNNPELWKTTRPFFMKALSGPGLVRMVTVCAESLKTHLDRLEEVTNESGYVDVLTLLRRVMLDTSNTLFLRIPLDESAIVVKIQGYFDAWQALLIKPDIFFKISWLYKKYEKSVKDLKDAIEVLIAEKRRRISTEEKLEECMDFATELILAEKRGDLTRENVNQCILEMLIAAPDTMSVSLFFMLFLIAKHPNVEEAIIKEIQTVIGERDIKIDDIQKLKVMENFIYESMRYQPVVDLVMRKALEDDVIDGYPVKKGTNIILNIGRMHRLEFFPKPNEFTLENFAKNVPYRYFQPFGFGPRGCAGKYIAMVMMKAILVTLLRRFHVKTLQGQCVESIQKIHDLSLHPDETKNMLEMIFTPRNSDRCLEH
Sequence of Estrogen receptor (Homo sapiens) (P03372 whole entry, looked up): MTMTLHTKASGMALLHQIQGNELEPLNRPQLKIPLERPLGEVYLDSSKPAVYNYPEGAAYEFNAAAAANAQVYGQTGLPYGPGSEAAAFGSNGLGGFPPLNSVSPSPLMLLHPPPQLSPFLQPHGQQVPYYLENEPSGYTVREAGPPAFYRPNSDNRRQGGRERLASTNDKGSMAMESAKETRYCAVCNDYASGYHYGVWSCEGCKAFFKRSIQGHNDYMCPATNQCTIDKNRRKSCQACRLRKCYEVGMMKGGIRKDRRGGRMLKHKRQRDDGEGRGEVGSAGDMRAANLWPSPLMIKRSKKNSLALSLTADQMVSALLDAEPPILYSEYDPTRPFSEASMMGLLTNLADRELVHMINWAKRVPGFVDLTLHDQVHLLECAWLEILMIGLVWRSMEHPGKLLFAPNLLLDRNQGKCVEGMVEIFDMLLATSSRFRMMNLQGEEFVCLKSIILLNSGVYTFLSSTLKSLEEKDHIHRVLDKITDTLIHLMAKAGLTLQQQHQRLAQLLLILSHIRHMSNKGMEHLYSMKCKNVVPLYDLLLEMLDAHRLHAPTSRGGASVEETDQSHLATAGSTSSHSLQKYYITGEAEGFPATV
Sequence of Aryl hydrocarbon receptor (Homo sapiens) (P35869 whole entry, looked up): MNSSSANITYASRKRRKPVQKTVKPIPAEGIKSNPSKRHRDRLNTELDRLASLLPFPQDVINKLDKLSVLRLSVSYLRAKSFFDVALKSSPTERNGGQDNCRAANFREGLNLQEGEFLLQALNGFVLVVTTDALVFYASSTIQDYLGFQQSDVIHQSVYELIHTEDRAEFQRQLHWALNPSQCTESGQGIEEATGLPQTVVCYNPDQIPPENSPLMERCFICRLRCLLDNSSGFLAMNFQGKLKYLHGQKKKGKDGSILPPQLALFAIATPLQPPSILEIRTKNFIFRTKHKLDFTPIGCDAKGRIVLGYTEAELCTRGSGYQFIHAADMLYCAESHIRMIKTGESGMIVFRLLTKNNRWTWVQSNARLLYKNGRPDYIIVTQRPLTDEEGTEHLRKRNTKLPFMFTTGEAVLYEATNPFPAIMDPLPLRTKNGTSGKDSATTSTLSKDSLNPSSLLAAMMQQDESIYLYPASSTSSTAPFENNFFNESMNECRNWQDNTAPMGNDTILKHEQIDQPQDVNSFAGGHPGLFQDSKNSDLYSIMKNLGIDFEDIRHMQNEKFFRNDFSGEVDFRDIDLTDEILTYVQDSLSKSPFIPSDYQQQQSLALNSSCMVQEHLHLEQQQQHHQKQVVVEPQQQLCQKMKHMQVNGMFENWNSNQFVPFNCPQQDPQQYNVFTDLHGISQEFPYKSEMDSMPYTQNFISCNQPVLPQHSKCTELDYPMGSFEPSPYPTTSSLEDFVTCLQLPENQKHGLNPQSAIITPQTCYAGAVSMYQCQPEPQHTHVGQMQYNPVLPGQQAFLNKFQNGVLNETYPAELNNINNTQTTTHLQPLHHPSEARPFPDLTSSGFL

CCOc1ccc(NC(C)=O)cc1N
not listed: [15] | [16] | [17]
inactive: all other assays above

N#Cc1ccc(CC(=O)c2cccc(C(F)(F)F)c2)cc1
not listed: [4] | [6] | [13]
inactive: all other assays above

O=Cc1ccc(Cl)c([N+](=O)[O-])c1
not listed: [4] | Aromatase (Homo sapiens) | [8] | [14] | [16] | [17]
inactive: all other assays above

CS(C)=O
not listed: [4] | [6] | [11] | [13] | [14] | [16] | [17]
inactive: all other assays above

Cc1c(Cl)cccc1[N+](=O)[O-]
not listed: [4] | [6]
inactive: all other assays above

C=CC(C)CCC=C(C)C (stereo unspecified)
not listed: [4] | [6]
inactive: all other assays above

OCCOc1cccc(OCCO)c1
not listed: [4] | [6] | [10] | [17]
inactive: all other assays above

CC(C(=O)O)c1ccc2c(c1)Cc1cccnc1O2 (stereo unspecified)
not listed: [4] | [6] | [11]
inactive: all other assays above

Cc1cccc(C)c1NC(=O)CN1CCCC1
not listed: [4] | [6] | [15] | [17]
inactive: all other assays above

C=C(C)C(=O)OCCCCCCCCCCOC(=O)C(=C)C
not listed: [4] | [6] | [10] | [14] | [17]
inactive: all other assays above
